Reference: a collection of fitness landscapes (doi:10.1126/science.1257360)
Whole data set: some 140,000 sequences, median “enrichment ratio after two sorts for PhoP signalling” near 0, cut for the highest 2% near 11. The list comes from a sample in which the highest values are over-represented; it also holds similar and randomly drawn sequences.

B1: PhoQ; a variant is named by its letters at X, in order, P23837 (parent)
chain: MKKLLRLFFPLSLRVRFLLATAAVVLVLSLAYGMVALIGYSVSFDKTTFRLLRGESNLFYTLAKWENNKLHVELPENIDKQSPTMTLIYDENGQLLWAQRDVPWLMKMIQPDWLKSNGFHEIEADVNDTSLLLSGDHSIQQQLQEVREDDDDAEMTHSVAVNVYPATSRMPKLTIVVVDTIPVELKSSYMVWSWFIYVLSANLLLVIPLLWVAAWWSLRPIEALAKEVRELEEHNRELLNPATTRELTSLVRNLNRLLKSERERYDKYRTTLTDLTHSLKTPLXXLQXXLRSLRSEKMSVSDAEPVMLEQISRISQQIGYYLHRASMRGGTLLSRELHPVAPLLDNLTSALNKVYQRKGVNISLDISPEISFVGEQNDFVEVMGNVLDNACKYCLEFVEISARQTDEHLYIVVEDDGPGIPLSKREVIFDRGQRVDTLRPGQGVGLAVAREITEQYEGKIVAGESMLGGARMEVIFGRQHSAPKDE

Variants of: B1
Experiment: enrichment ratio after two sorts for PhoP signalling (ratio (wild type AVST 3.29)); higher = more functional
Settings: with PhoP (E. coli)
For SQSQ, the enrichment ratio was 8.8. In the case of SRSQ, the enrichment ratio is reported as ≤ 0.25. With SETC the enrichment ratio was 13.2. SESQ was tested, and the enrichment ratio was 13.9. In the case of SRSH, the enrichment ratio is reported as ≤ 0.25. In the case of KYSC, the enrichment ratio is reported as ≤ 0.25. With SESK the enrichment ratio was 5.02. For SENK, the enrichment ratio was ≤ 0.25. SEFC showed an enrichment ratio of 10.4. SESC gave an enrichment ratio of 18.4. With DDSC the enrichment ratio was ≤ 0.25. Variant LSYF has an enrichment ratio of 0.698. In the case of FERS, the enrichment ratio is reported as ≤ 0.25. With FKHR the enrichment ratio was ≤ 0.25. QKRW was tested, and the enrichment ratio was ≤ 0.25. TIRN was tested, and the enrichment ratio was ≤ 0.25. For KKEL, the enrichment ratio was ≤ 0.25. In the case of MLWA, the enrichment ratio is reported as ≤ 0.25. With HFVY the enrichment ratio was ≤ 0.25. In the case of GASL, the enrichment ratio is reported as 3.66. With KYEC the enrichment ratio was ≤ 0.25. SETW showed an enrichment ratio of 3.01. With SETK the enrichment ratio was ≤ 0.25. For SLEC, the enrichment ratio was ≤ 0.25. SEEC was tested, and the enrichment ratio was 15.4. METM showed an enrichment ratio of 4.44. Work on SETA yielded an enrichment ratio of 10.5. In the case of SETM, the enrichment ratio is reported as 18.3. SETH gave an enrichment ratio of 15.6. In the case of SETG, the enrichment ratio is reported as 9.95. SETI was tested, and the enrichment ratio was 19.9. ICMG was tested, and the enrichment ratio was ≤ 0.25. With NYHW the enrichment ratio was ≤ 0.25. For EGMK, the enrichment ratio was ≤ 0.25. SVFE was tested, and the enrichment ratio was ≤ 0.25. With PKCE the enrichment ratio was ≤ 0.25. In the case of LWIA, the enrichment ratio is reported as ≤ 0.25. With VVHK the enrichment ratio was ≤ 0.25. With PWSL the enrichment ratio was ≤ 0.25. For YMEP, the enrichment ratio was ≤ 0.25. With SETD the enrichment ratio was ≤ 0.25. SASH was tested, and the enrichment ratio was 12.2. For SETS, the enrichment ratio was 12. In the case of SETE, the enrichment ratio is reported as 5.75. SEMH was tested, and the enrichment ratio was 19.3. With SANH the enrichment ratio was ≤ 0.25. SASK was tested, and the enrichment ratio was ≤ 0.25. Work on STMH yielded an enrichment ratio of 8.42. KYMH was tested, and the enrichment ratio was ≤ 0.25. For DGLS, the enrichment ratio was ≤ 0.25. With FPTK the enrichment ratio was ≤ 0.25. In the case of DPHW, the enrichment ratio is reported as ≤ 0.25. WDVW was tested, and the enrichment ratio was ≤ 0.25. In the case of QFAR, the enrichment ratio is reported as ≤ 0.25. With VVQA the enrichment ratio was ≤ 0.25. PSLS was tested, and the enrichment ratio was ≤ 0.25. WGGY was tested, and the enrichment ratio was ≤ 0.25. For ITTH, the enrichment ratio was ≤ 0.25. In the case of DSGI, the enrichment ratio is reported as ≤ 0.25. With NRIH the enrichment ratio was ≤ 0.25. GSIM gave an enrichment ratio of 11.6. GCCK was tested, and the enrichment ratio was ≤ 0.25. GCGM gave an enrichment ratio of 2.98. Variant GAIM has an enrichment ratio of 15.4. In the case of GSWM, the enrichment ratio is reported as ≤ 0.25. For NATM, the enrichment ratio was ≤ 0.25. For KATM, the enrichment ratio was ≤ 0.25. GCIM showed an enrichment ratio of 24.5. With GAPM the enrichment ratio was ≤ 0.25. GSTM gave an enrichment ratio of 6.87. In the case of GATM, the enrichment ratio is reported as 15.3. With KAIM the enrichment ratio was ≤ 0.25. Variant TSES has an enrichment ratio of 2.55. SFWK was tested, and the enrichment ratio was ≤ 0.25. In the case of AMIT, the enrichment ratio is reported as ≤ 0.25. With NCDK the enrichment ratio was ≤ 0.25. For DMRV, the enrichment ratio was ≤ 0.25. For EDCW, the enrichment ratio was ≤ 0.25. In the case of MMNP, the enrichment ratio is reported as ≤ 0.25. DYLI was tested, and the enrichment ratio was ≤ 0.25. Work on GIIM yielded an enrichment ratio of 1.99. In the case of GVWM, the enrichment ratio is reported as ≤ 0.25. Variant GVIM has an enrichment ratio of 19.3. NVIM was tested, and the enrichment ratio was ≤ 0.25. For MATM, the enrichment ratio was 22.6. With YHIM the enrichment ratio was ≤ 0.25. GNIM was tested, and the enrichment ratio was 13.4. FMTM was tested, and the enrichment ratio was ≤ 0.25. MAPM was tested, and the enrichment ratio was ≤ 0.25. GGIM gave an enrichment ratio of 13.9. In the case of NIIM, the enrichment ratio is reported as ≤ 0.25. With GTIM the enrichment ratio was 2.86. For VKAK, the enrichment ratio was ≤ 0.25. With HKPF the enrichment ratio was ≤ 0.25. EDLF was tested, and the enrichment ratio was ≤ 0.25. For GLPS, the enrichment ratio was ≤ 0.25. For PYPA, the enrichment ratio was ≤ 0.25. With KRQM the enrichment ratio was ≤ 0.25. In the case of HDQM, the enrichment ratio is reported as ≤ 0.25. In the case of YYGF, the enrichment ratio is reported as ≤ 0.25. In the case of YSDV, the enrichment ratio is reported as ≤ 0.25. VFWT was tested, and the enrichment ratio was ≤ 0.25. MQSM showed an enrichment ratio of 8.88. Work on MVSM yielded an enrichment ratio of 12.3. GVSM gave an enrichment ratio of 0.841. With GYSM the enrichment ratio was ≤ 0.25. With MVTM the enrichment ratio was 3.98. MESM gave an enrichment ratio of 19. GQSM was tested, and the enrichment ratio was 20.5. With MRSM the enrichment ratio was ≤ 0.25. In the case of MVHF, the enrichment ratio is reported as 0.626. For FVSM, the enrichment ratio was ≤ 0.25. FQSM was tested, and the enrichment ratio was ≤ 0.25. Work on MASM yielded an enrichment ratio of 16.9. LDIM was tested, and the enrichment ratio was ≤ 0.25. Variant MSCN has an enrichment ratio of 1.97. THNV was tested, and the enrichment ratio was ≤ 0.25. For ILTF, the enrichment ratio was 0.323. GVMY was tested, and the enrichment ratio was ≤ 0.25. For KDHR, the enrichment ratio was ≤ 0.25. With QESM the enrichment ratio was 5.67. In the case of GESF, the enrichment ratio is reported as 0.55. Work on TESF yielded an enrichment ratio of 11.5. For GSSF, the enrichment ratio was 0.449. Variant TESM has an enrichment ratio of 30. In the case of GESM, the enrichment ratio is reported as 17.3. In the case of NESM, the enrichment ratio is reported as ≤ 0.25. In the case of GSQM, the enrichment ratio is reported as ≤ 0.25. With QESF the enrichment ratio was ≤ 0.25. For NESF, the enrichment ratio was ≤ 0.25. Work on GSSM yielded an enrichment ratio of 11.2. For GEHF, the enrichment ratio was ≤ 0.25. TLHH was tested, and the enrichment ratio was ≤ 0.25. FQMV showed an enrichment ratio of 0.463. For MHQA, the enrichment ratio was ≤ 0.25. For NHWK, the enrichment ratio was ≤ 0.25. For ITGV, the enrichment ratio was ≤ 0.25. With TASM the enrichment ratio was 13.4. For NASM, the enrichment ratio was ≤ 0.25. With KASM the enrichment ratio was ≤ 0.25. In the case of AEWF, the enrichment ratio is reported as ≤ 0.25. For WRRW, the enrichment ratio was ≤ 0.25. With SHND the enrichment ratio was ≤ 0.25. For THND, the enrichment ratio was 29.6. In the case of NHND, the enrichment ratio is reported as ≤ 0.25. Variant TKND has an enrichment ratio of 12.6. In the case of AKND, the enrichment ratio is reported as ≤ 0.25. For MKND, the enrichment ratio was ≤ 0.25. DRLD was tested, and the enrichment ratio was ≤ 0.25. In the case of HSGG, the enrichment ratio is reported as ≤ 0.25. With FKNI the enrichment ratio was ≤ 0.25. NEDI was tested, and the enrichment ratio was ≤ 0.25. In the case of NKAR, the enrichment ratio is reported as ≤ 0.25.
